In all, about 220,000 compounds went through this assay and about 830 (0.38%) were called active. Many of the other results were omitted from the sample, so actives are more common in it than they were. Unmarked numbers belong to inactive results.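 The calls were made as follows: active = activation, scaled between plate controls, above about 75% (limit read from the data); inactive = activation under that limit.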
Assay: inhibitors of zVAD-triggered necroptosis, primary screen, L929 cells (AID 1377);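 also: 0% = zVAD with DMSO and 100% = DMSO alone without zVAD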
Details: ATP luminescence, 24 h, at 10 µM, stronger effect = higher value; with zVAD 60 µM unless noted

SMILES	viability rescue
CC(C)NC(=O)/C(C#N)=C\c1ccc(N(C)C)c(Br)c1	0.11%
Cc1cccc(NC(=O)Nc2ccc3c(c2)OCO3)n1	75.5% (active)
OCC(CO)(CO)NCc1ccc(-c2ccccc2)cc1	3.78%
COc1ccc(N2C(=O)C3C(C2=O)C(C(=O)c2ccccc2)N2CCCC32)cc1 (stereo not given)	-0.53%
C[C@@H]1C[C@@H]2O[C@H]2/C=C\C=C\C(=O)Cc2c(Cl)c(O)cc(O)c2C(=O)O1	83% (active)
O=C(COc1ccc(Cl)cc1)NCCC1=CCCCC1	0.15% [with zVAD 20 µM]
Cc1nnc(OCC(=O)NCCC2=CCCCC2)c2ccccc12	0.41%
NC(=O)C[n+]1cccc(C(N)=O)c1	1.24%
O=C(c1ccncc1)c1ccc([N+](=O)[O-])cc1	1.69%
Cc1ccccc1NC(=O)NC1(C(=O)N2CCCC2)CCCCC1	4.41%
COc1ccc(/C=N/NS(=O)(=O)c2ccc(NC(C)=O)cc2)cc1	0.07%
Cc1cc(NC(=O)Nc2ccccc2)n(-c2ccccc2)n1	0.11% [with zVAD 20 µM]
O=C1NC(c2ccccc2)=NC1(Nc1ccccn1)C(F)(F)F (stereo not given)	1.82%
COc1ccc(N=Cc2c(O)[nH]c3ccccc23)cc1OC	76.4% [with zVAD 20 µM] (active)
Cc1ccc(NC(=O)Cn2cccc2C2=NC(c3ccccc3)CO2)c(C)c1 (stereo not given)	-0.00089%
COc1cc(NS(=O)(=O)c2ccc(N/C=C(\C=O)c3nc4cc(Cl)ccc4o3)cc2)nc(OC)n1	0.63%
CCOC(=O)C1(CCOc2ccccc2)CCN(C(=O)c2cncs2)CC1	-0.01%
O=C(/C=C/c1ccccc1[N+](=O)[O-])NCC1CCCO1 (stereo not given)	1.4%
Clc1cc(-c2ccc(/C=N/n3cnnc3)o2)ccc1Br	-0.31%
COCCNC(=O)c1ccccc1NS(=O)(=O)c1ccc(C)c([N+](=O)[O-])c1	0.95%
CNC(=S)N/N=C/c1cn(Cc2ccc(C)cc2)c2ccccc12	0.34%
CCCN=C1NC(=O)C(CC(=O)NCCc2ccc(OC)c(OC)c2)S1 (stereo not given)	0.51% [with zVAD 20 µM]
COc1cc(/C=N/Nc2nc3ccccc3s2)ccc1O	77.5% (active)
Cc1csc(NC(=O)Nc2ccccc2[N+](=O)[O-])n1	0.75%
Cc1nc(-c2ccccc2)sc1C(=O)/C=C/c1ccccc1	0.15% [with zVAD 20 µM]

Source: PubChem BioAssay AID1377 (University of Pittsburgh Molecular Library Screening Center, 2008)
